Results on 36 compounds are retold here after PubChem BioAssay (EPA / NIEHS).

“And” between values parts separate entries of the source, which are not always exact repeats. Identical values can stand only once. Results filed as inconclusive are left out. Some structures have more than one record in an assay (separate samples or runs), and their calls can disagree. The source made the active and inactive calls. Rule for the calls: active = hit-call score of the fitted dose curve at least 0.9, where 1 is the maximum; inconclusive = response in the unintended direction; inactive = score below 0.9.

In this test the target is Retinoic acid receptor RXR-alpha (Homo sapiens) (UniProt P19793). The test is described as follows: OT_NURR1_NURR1RXRa_0480: Odyssey Thera (OT) 8-hour HEK293T Protein Complementation Assay for Nurr1/retinoid X receptor (RXR) (AID 2283385). As to the method: OT_NURR1_NURR1RXRa_0480 is a cell-based assay that uses HEK293T, a human kidney cell line, with measurements taken at 8 hours after chemical dosing in a 384-well plate.OT_NURR1_NURR1RXRa_0480 is one of one assay component(s) measured or calculated from the OT_NURR1_NURR1RXRa_0480 assay. It is designed to make measurements of protein fragment complementation, a form of binding reporter, as detected with fluorescence intensity signals by Protein-fragment Complementation technology.Data from the assay component OT_NURR1_NURR1RXRa_0480 was analyzed into 1 assay endpoint. This assay endpoint, OT_NURR1_NURR1RXRa_0480, was analyzed in the positive analysis fitting direction relative to DMSO as the negative control and baseline of activity. Using a type of binding reporter, measures of receptor for gain-of-signal activity can be used to understand the binding at the pathway-level as they relate to the gene RXRA. Furthermore, this assay endpoint can be referred to as a primary readout, because the performed assay has only produced 1 assay endpoint. To generalize the intended target to other relatable targets, this assay endpoint is annotated to the nuclear receptor intended target family, where the subfamily is non-steroidal.
Sequence of Retinoic acid receptor RXR-alpha (Homo sapiens) (P19793 whole entry, looked up, the tested form may be a part): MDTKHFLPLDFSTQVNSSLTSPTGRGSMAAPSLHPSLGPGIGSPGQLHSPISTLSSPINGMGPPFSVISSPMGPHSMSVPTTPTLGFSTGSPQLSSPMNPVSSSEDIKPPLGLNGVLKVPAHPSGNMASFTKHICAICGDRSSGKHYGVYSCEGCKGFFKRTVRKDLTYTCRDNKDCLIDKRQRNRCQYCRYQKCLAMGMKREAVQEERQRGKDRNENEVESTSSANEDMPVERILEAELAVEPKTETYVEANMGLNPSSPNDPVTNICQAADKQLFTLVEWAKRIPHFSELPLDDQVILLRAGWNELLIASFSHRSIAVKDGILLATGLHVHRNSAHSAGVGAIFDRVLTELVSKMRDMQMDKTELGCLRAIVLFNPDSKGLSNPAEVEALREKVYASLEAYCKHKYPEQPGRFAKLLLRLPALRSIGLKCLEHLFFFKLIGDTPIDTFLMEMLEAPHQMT
Protein-fragment complementation assay, or PCA, is a method for the identification and quantification of protein-protein interactions. In the PCA, the proteins of interest ("bait" and "prey") are each covalently linked to fragments of a third protein (e.g. DHFR, which acts as a "reporter"). Interaction between the bait and the prey proteins brings the fragments of the reporter protein in close proximity to allow them to form a functional reporter protein whose activity can be measured.
Regarding `O=C(NC(=O)c1c(F)cccc1F)Nc1ccc(Cl)cc1`, the outcome was inactive.
On to `O=C(NC(=O)c1c(F)cccc1F)Nc1cc(Cl)c(OC(F)(F)C(F)C(F)(F)F)cc1Cl` (configuration not stated), for which the AC50 (as a rule, the concentration at which the activity in the assay is half-maximal) is 66.5 µM (active).
Turning to `Cc1cc(Cl)ccc1OC(C)C(=O)O` (configuration not stated), the compound was called inactive.
In the case of `O=C(O)C1(c2ccc3c(c2)OC[C@H](Cc2ccc(-c4ccccc4)cc2)[C@H]3O)CCCC1`, the AC50 is 76.2 µM (active) and 86.6 µM (active).
On to `COc1nn(C(=O)NS(=O)(=O)c2ccccc2OC(F)(F)F)c(=O)n1C`, for which the call was inactive.
With `Oc1cc(Cl)c(Cl)cc1Cl`, the AC50 is 78.3 µM (active) and the call was inactive.
Regarding `Cc1cc(C)cc(C)c1`, the compound was classed as inactive.
Consider `CCOCn1c(-c2ccc(Cl)cc2)c(C#N)c(Br)c1C(F)(F)F`, for which the AC50 was 9.59 µM (active).
Take `O=S1(=O)OC(c2cc(Br)c(O)c(Br)c2)(c2cc(Br)c(O)c(Br)c2)c2ccccc21`: the AC50 was 71.9 µM (active).
On to `Nc1ccc(N)cc1`, for which the call was inactive.
`O=S1OC[C@@H]2[C@H](CO1)[C@]1(Cl)C(Cl)=C(Cl)[C@@]2(Cl)C1(Cl)Cl` (some centres not stated): the AC50 was 91.8 µM (active).
Take `O=C1c2ccccc2C(=O)C1C(=O)C(c1ccccc1)c1ccc(Cl)cc1` (configuration not stated): the AC50 was 50 µM (active).
Turning to `CCOP(=S)(OCC)O/N=C(\C#N)c1ccccc1`, the outcome was inactive.
For `CCCCCCCCCCCCc1cccc(S(=O)(=O)O)c1`, the call was inactive.
Consider `C=CC(Cl)CCl` (configuration not stated), for which the outcome was inactive.
Consider `Cc1cc(Cl)ccc1O`, for which the call was inactive.
On the same count and under the same terms, next, `N#Cc1cccnc1`: “inactive”; `CC(C)(C)c1ccccc1O`: “inactive”.
Consider `CCOc1ccc(N)cc1`, for which the call was inactive.
As for `OCCN(CCO)CCO`, the outcome was inactive.
In the case of `O=C(O)COc1ccc(Cl)cc1`, the outcome was inactive.
On to `COC(=O)Nc1cccc(OC(=O)Nc2cccc(C)c2)c1`, for which the outcome was inactive.
As to `CN(C)C(=S)S`, the compound was called inactive.
Same read-out and setting: next, `C=CCN=C=S`: “inactive”; `Cc1cc(Cl)ccc1OCCCC(=O)O`: “inactive”; `O=C(CBr)c1ccc(O)cc1`: “inactive”.
As for `O=c1nc(O)n(Cl)c(=O)n1Cl`, the compound was classed as inactive.
`CN(N=O)C(N)=O`: the call was inactive.
As for `OCCCCO`, the compound was classed as inactive.
Consider `CC(C)=CC1C(C(=O)OCc2cccc(Oc3ccccc3)c2)C1(C)C` (configuration not stated), for which the compound was called inactive.
In the case of `Clc1cccc(Cl)c1Cl`, the compound was called inactive.
As to `O=C(N[C@H]1CN2CCC1CC2)c1ccc2c(c1)OCCO2`, the call was inactive.
In the case of `O=c1[nH]c(=O)n(Cl)c(=O)n1Cl`, the compound was called inactive.
As for `Oc1c(Br)cc(Br)cc1Br`, the call was inactive.
The same measure, in the same setting: next, `O=CCCl`: “inactive”; `CCCCCCCCCCCCOS(=O)(=O)O`: “inactive”.
